Experimental findings from PubChem BioAssay (EPA / NIEHS) are described below.

What is called AC50 is the concentration giving half of the maximal activity seen.

Calls of active or inactive are those of the source. How the source made its calls: active means hit-call score of the fitted dose curve at least 0.9, where 1 is the maximum; inactive means score below 0.9.

Read-out in this experiment: Intercellular Adhesion Molecule 1 (ICAM1), ICAM1 (gene 3383)
Kind of experiment: BSK_KF3CT_ICAM1: BioMAP Diversity Plus: KF3CT Assay for Intercellular Adhesion Molecule 1 (ICAM1) Biomarker Activity (AID 2283067). The settings on record: primary human keratinocytes with fibroblasts; actives raise or lower the signal. On the procedure:
BSK_KF3CT is a cell-based, multiplexed-readout assay that uses keratinocytes and foreskin fibroblasts, a human skin primary cell co-culture, with measurements taken at 24 hours after chemical dosing in a 96-well plate.BSK_KF3CT_ICAM1 is an assay component measured in the BSK_KF3CT assay. It measures ICAM-1 antibody related to regulation of gene expression using ELISA technology.Data from the assay component BSK_KF3CT_ICAM1 was analyzed into 1 assay endpoint. This assay endpoint, BSK_KF3CT_ICAM1, was analyzed with bidirectional fitting relative to DMSO as the negative control and baseline of activity. Using a type of binding reporter, gain or loss-of-signal activity can be used to understand changes in the signaling as they relate to the gene ICAM1. Furthermore, this assay endpoint can be referred to as a primary readout, because this assay has produced multiple assay endpoints where this one serves a signaling function. To generalize the intended target to other relatable targets, this assay endpoint is annotated to the cell adhesion molecules intended target family, where the subfamily is Immunoglobulin CAM.
The levels of cell surface (or secreted, indicated by the prefix "s") biomarker endpoints were measured by ELISA. Overt cytotoxicity to cells in confluent adherent cultures (all systems other than the BT system) was assessed by measuring total protein levels using sulforhodamine B (SRB) staining in parallel cultures at the time of biomarker measurements, indicated as SRB endpoints. For proliferation assays for adherent cell types, individual cell types are cultured at sub-confluence and relative cell numbers quantified by SRB staining at time points optimized for each system (48 h: 3C and CASM3C systems; 72 h: BT and HDF3CGF systems; 96 h: SAg system). SRB was performed by staining cells with 0.1% SRB after fixation with 10% TCA and reading wells at 560 nm.Viability and proliferation of PBMC (T cells) was quantified by Alamar Blue reduction for the SAg and BT systems. For PBMC viability (referred to as PBMC Cytotoxicity within the assay endpoint names), cells were plated (75,000/well in a 96-well plate) and then chemical samples added for 1 h before addition of activators, SEB and TSST-1 (20 ng/mL final concentration each). Cells were incubated for 90 h. Then, Alamar Blue (20 uL/well) (Invitrogen, Cat DAL1100) was added for 6 h, and the plates were read with a fluorescence microplate reader at 546/580 nm (excitation/emission). For PBMC proliferation, cells were plated and activated as above but incubated for only 16 h prior to addition of Alamar Blue. Plates were read after 6 h.
For the molecule `ClC1=C(Cl)[C@]2(Cl)[C@H]3[C@H]([C@@H]4C=C[C@H]3C4)[C@@]1(Cl)C2(Cl)Cl`, the AC50 was 15.5 µM (active).

As to `C1=Cc2cccc3cccc1c23`, the outcome was inactive.

Take `Oc1ccc2ccc3cccc4ccc1c2c34`: the result was inactive.

As for `Cc1ccc([N+](=O)[O-])cc1`, the result was inactive.

As to `CN(C)c1ccc(C(=O)c2ccc(N(C)C)cc2)cc1`, the outcome was inactive.

With `C[C@]12C=CC3=C4CCC(=O)C=C4CC[C@H]3[C@@H]1CC[C@@H]2O`, the outcome was inactive.

Turning to `O=[N+]([O-])c1ccc(Oc2ccc(Cl)cc2Cl)cc1`, the outcome was inactive.

As to `O=C(N[C@H](c1ccccc1)[C@@H]1CN2CCC1CC2)c1c(Cl)ccc(C(F)(F)F)c1Cl`, the AC50 was 49.6 µM (active).

In the case of `CC(C)(C)OOC(=O)c1ccccc1`, the result was inactive.

Consider `[O-][Cl+]O`, for which the result was inactive.

On to `CCCCOC(=O)c1ccccc1C(=O)OCc1ccccc1`, for which the outcome was inactive.

Regarding `CC(O)CCO` (stereo not given), the result was inactive.

Take `CC(C)N(Cc1ccccc1)C(=O)C(C)(C)C`: the result was inactive.

As for `CC(C)(C)OOC(C)(C)CCC(C)(C)OOC(C)(C)C`, the outcome was inactive.

As for `CCC[CH2][Sn]([Cl])([CH2]CCC)[CH2]CCC`, the AC50 is 0.148 µM (active).

As for `Nc1ccc(N=Nc2ccccc2)cc1`, the result was inactive.

Take `CN(C)C(=O)Nc1ccc(Cl)cc1`: the result was inactive.

With `OCCOCCO`, the outcome was inactive.

Regarding `COc1cc(C=O)cc2c1[C@H](COC(N)=O)[C@]1(OC(C)=O)ON2C[C@H]2[C@@H]1N2C(C)=O`, the AC50 is 11.6 µM (active).

Take `Nc1ccc([N+](=O)[O-])cc1`: the outcome was inactive.

Consider `CCN(CC)CCO`, for which the outcome was inactive.

Take `CNC(=O)Oc1cccc2c1OC(C)(C)C2`: the outcome was inactive.

With `Cc1cc(N=Nc2ccccc2C)ccc1N`, the half-maximal activity concentration (AC50) is 31.8 µM (active).

With `C=CCc1ccc2c(c1)OCO2`, the result was inactive.

Regarding `OCCCBr`, the outcome was inactive.

With `O=[N+]([O-])C(Br)(CO)CO`, the AC50 is 35.8 µM (active).

Turning to `N#CC(Br)(Br)C(N)=O`, the outcome was inactive.

On to `CCOc1cccc(C2(N3CCN(c4ccccc4)CC3)CCC(C)CC2)c1` (stereo not given), for which the result was inactive.

For the molecule `Cc1ccc(N=C=O)cc1N=C=O`, the result was inactive.

Turning to `COC(=O)Nc1nc2ccccc2[nH]1`, the result was inactive.

Regarding `O=Cc1ccco1`, the outcome was inactive.

Consider `CCN(CC)N=O`, for which the result was inactive.

Turning to `ClCCOCCCl`, the outcome was inactive.

With `Nc1ccc(Cl)cc1N`, the result was inactive.

`COP(=S)(OC)SCN1C(=O)c2ccccc2C1=O`: the outcome was inactive.

For `Nc1cc(Cl)cc(C(=O)O)c1Cl`, the result was inactive.

Take `c1ccc(N=Nc2ccccc2)cc1`: the result was inactive.

For `Nc1ccc(Oc2ccc(N)cc2)cc1`, the result was inactive.

In the case of `CC(C)(O)c1cnn2c(-c3ccc(F)c(-c4c(F)cccc4C#N)c3)cnc2n1`, the result was inactive.

On to `CO[C@@H]1[C@H](OC(=O)NC(=O)CCl)CC[C@]2(CO2)[C@H]1[C@@]1(C)O[C@@H]1CC=C(C)C`, for which the outcome was inactive.
